# Source: PubChem BioAssay AID1359 (The Scripps Research Institute Molecular Screening Center, 2008)
# About 970 (0.44%) of roughly 220,000 compounds were called active. Shown is part of a subset that was picked to be rich in actives. A number with no mark means an inactive call. Rule as the data show it: active = activation above about 27%; inactive = the rest.
# Molecular target: Neuropeptide Y receptor type 2 (Homo sapiens) (UniProt P49146)
# Experiment: human Y2 receptor positive modulation or activation – cell-based, primary screen (AID 1359);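 also: cells stimulated with NPY near EC25 plus isoproterenol at EC100; 0% = vehicle plus submaximal agonist and 100% = vehicle plus saturating agonist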
# Details: cells expressing NPY-Y2, potentiator/agonist read-out; at 3.6 µM; hits give high values
# Chain of Neuropeptide Y receptor type 2 (Homo sapiens) (P49146 whole entry, looked up): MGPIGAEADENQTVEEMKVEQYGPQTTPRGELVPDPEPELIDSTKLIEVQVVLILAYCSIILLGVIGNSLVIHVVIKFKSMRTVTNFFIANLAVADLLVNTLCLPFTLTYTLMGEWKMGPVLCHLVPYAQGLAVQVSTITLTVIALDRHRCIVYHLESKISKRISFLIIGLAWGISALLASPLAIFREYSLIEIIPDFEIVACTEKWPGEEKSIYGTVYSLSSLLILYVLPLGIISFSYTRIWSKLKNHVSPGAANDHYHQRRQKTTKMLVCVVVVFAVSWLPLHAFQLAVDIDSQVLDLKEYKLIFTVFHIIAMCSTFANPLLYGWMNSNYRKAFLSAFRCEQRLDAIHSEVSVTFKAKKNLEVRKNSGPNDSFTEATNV
row,Compound,activation
1,CC1(C)Cc2c(C#N)c(N3CCNCC3)nc(-c3ccco3)c2CS1,54.8% (active)
2,Cn1c(O)c(C(=Nc2ccc(F)cc2)c2ccccc2)c(=O)n(C)c1=O,-10.2%
3,CN(C)P(=S)(Nc1ccccc1)C(Cl)(Cl)Cl (stereo not given),3.95%
4,CCN1CC2C3CCC(C)(O3)C2C1 (stereo not given),3.85%
5,CCCCCCCCCCCCn1ccc(=N)cc1,-3.31%
